High-throughput results as filed in PubChem BioAssay.
Pf growth 96h = P. falciparum growth inhibition at 96 hour, primary screen for plastid delayed-death inhibitors | P. falciparum luciferase reporter growth, 96 h | AID 504834 | Potency, µM (titrated, usually from 28.7 µM), without a hit: at the highest dose activity change, negative = inhibition, hits mostly inhibitors | 6.9% of 320,000 active; also: potency is read from the fitted curve at half-maximal effect; % is scaled to controls: 0 for no effect and ±100 for the full control effect
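96 h incubation, 37 C, 5% CO2, of luciferase-reporter P. falciparum-infected RBCs (2% hematocrit, 0.05% parasitemia final) with test compounds; endpoint luminescence.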
CHX counter = affects cycloheximide protein synthesis inhibition readout, counter-screen | 12% of 300,000 active | max response, % | AID 2314 | cell reporter, cycloheximide protein synthesis inhibition counterscreen; in the data active = max response mostly above about 13%, no sharp cut-off; inactive = mostly below about 14%; also: read at 38.3 µM for the half of the compounds with a filed dose; 0% is about no effect
Pf growth 48h = inhibits P. falciparum growth in the first generation, 48 h; AID 504832; 5.9% of 310,000 active; P. falciparum luciferase growth in erythrocytes, 48 h; Potency, µM (series often up to 28.7 µM), for the others: top-dose activity change, negative = inhibition, actives largely listed as inhibitors; also: potency is read from the fitted curve at half-maximal effect; % is scaled to controls: 0 for no effect and ±100 for the full control effect
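Growth was read as firefly luciferase luminescence after a 48 h, 37 C, 5% CO2 exposure of compounds to reporter-bearing P. falciparum cultures (0.1% parasitemia, 2% hematocrit final) in Albumax-supplemented RPMI 1640.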
Shiga inhibitor = blocks Shiga toxin action in Vero cells | 9.2% of 290,000 active | AID 2315 | Vero cells, Shiga toxin protein synthesis inhibition reporter | inhibition, % at 38.7 µM; in the data active = inhibition mostly above about 28%, no sharp cut-off; inactive = mostly below about 43%; also: 0% is about no effect
LmPK inhibitor = blocks Leishmania mexicana pyruvate kinase activity | Q27686 | 0.37% of 290,000 active | AID 1721 | Potency, µM (doses to about 57.5 µM), for the others: top-dose activity change, negative = inhibition, actives largely listed as inhibitors | purified LmPK, Kinase-Glo ATP luminescence, 1 h; also: potency is read from the fitted curve at half-maximal effect; % is scaled to controls: 0 for no effect and ±100 for the full control effect
Target sequence (Q27686 whole entry, looked up): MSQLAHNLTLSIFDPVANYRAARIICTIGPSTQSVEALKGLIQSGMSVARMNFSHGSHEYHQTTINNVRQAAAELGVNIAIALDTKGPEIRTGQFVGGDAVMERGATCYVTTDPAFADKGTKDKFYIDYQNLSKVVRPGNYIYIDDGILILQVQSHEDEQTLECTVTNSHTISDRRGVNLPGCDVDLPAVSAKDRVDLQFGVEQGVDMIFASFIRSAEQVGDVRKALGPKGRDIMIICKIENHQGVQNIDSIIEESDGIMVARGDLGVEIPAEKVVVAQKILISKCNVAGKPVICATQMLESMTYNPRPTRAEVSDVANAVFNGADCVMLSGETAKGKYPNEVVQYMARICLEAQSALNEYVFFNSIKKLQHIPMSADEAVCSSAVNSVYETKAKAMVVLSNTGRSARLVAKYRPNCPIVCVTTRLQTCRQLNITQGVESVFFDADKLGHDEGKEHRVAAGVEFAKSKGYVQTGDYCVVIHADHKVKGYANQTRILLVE
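0.1 nM LmPK, 0.5 mM PEP, 0.1 mM ADP; 50 mM imidazole pH 7.2, 7 mM MgCl2, 50 mM KCl; 1 h RT. Kinase-Glo luminescence readout, normalized to no-enzyme (full inhibition) and uninhibited wells.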
Starred values were filed as active, the others as inactive; u = inconclusive; x = no result shown; ! = repeats disagree; [ ] = dose if it differs, or a comment. The list is not random: actives were taken first. Their share in the collection is about 22%. Unless noted, calls follow the shape of the dose curve; as a rule, active = well fitted inhibition curve with a large enough effect; inconclusive = small, poorly fitted or top-dose-only effect, or another doubt; inactive = no such curve, though single readings can be large or run the other way.

SMILES | Pf growth 96h | CHX counter | Pf growth 48h | Shiga inhibitor | LmPK inhibitor
CS(=O)(=O)N(Cc1ccc(Cl)cc1)c1ccc(C(=O)NCCC2=CCCCC2)cc1 | 17% | -2 | x | -8 | 1%
Cc1cc([N+](=O)[O-])nn1CC(=O)NCc1nc2ccccc2[nH]1 | u | 3 | -5% | 19 | 8%
O=C(Nc1ccc(Oc2ccccc2)cc1)C1CCN(c2ncccn2)CC1 | 14% | -3 | 8% | 4 | -1%
Cc1ccccc1NC(=O)COC(=O)c1cc[n+]([O-])cc1 | 23% | x | 70% | x | x
O=C(COC(=O)C1CC1)NCc1ccccc1 | 29% | x | 1% | x | x
O=C1C(Cl)=C(N2CCCCC2)C(=O)N1Cc1ccccc1 | u | 4 | 6% | 13 | 5%
Oc1ccccc1N1CCN(C(=S)NCCc2ccccc2)CC1 | 44% | 27* | -4% | 31* | -2%
C/C(=N/NC(=O)c1cccs1)c1ccco1 | 190% | 56* | 111% | 95* | u
CCOC(=O)C1=C(C)NC2=C(C(=O)CC(C)(C)C2)C1c1ccc2c(c1)CCCN2C (stereo not given) | 9% | -2 | 13µM* | -10 | 3%
Cn1cnc([N+](=O)[O-])c1S(=O)(=O)c1cccc(Cl)c1 | u | -3 | -43% | 20 | -1%
O=C(O)CC(C(=O)Nc1ccc(Cl)cc1)N1CCCCCC1 (stereo not given) | -6% | 1 | 0% | 9 | 4%
CS(=O)(=O)N(CC(=O)NCc1ccncc1)Cc1ccc(Cl)cc1 | u | -3 | 3% | -15 | 3%
CCCn1cc(S(=O)(=O)c2ccccc2)c(=O)c2cc(F)c(N3CCN(C)CC3)cc21 | 20% | -2 | -6% | -5 | 10%
CC(c1ccco1)N(C(=O)Nc1ccc(Cl)cc1)c1ccccn1 (stereo not given) | -4% | 11* | 10% | 12 | 3%
O=C(Nc1ncccn1)c1ccc([N+](=O)[O-])o1 | 64% | 52* | 8.3µM* | 64* | -4%
Cc1cccc(NC(=O)COC(=O)c2cccs2)c1C | 24% | 5 | 22% | -8 | -6%
O=[N+]([O-])c1cc2c(cc1C=Nc1ccccc1)OCO2 | 0% | -3 | 13% | -6 | -1%
CC(=O)N1N=C(c2ccc(C)cc2)OC1c1cccnc1 (stereo not given) | -10% | 18 | 39% | 61* | -11%
O=C(O)COc1ccccc1C(Nc1cccnc1)c1cc(Cl)c2cccnc2c1O (stereo not given) | 1% | -3 | 14% | 18 | -2%
COC(=O)c1ccc(-c2sc3nc(N4CCOCC4)c4c(c3c2N)CCCC4)o1 | 9.3µM* | 2 | 9% | -15 | 7%
Cc1ccc(C(C(=O)Nc2ccc3c(c2)OCO3)N(C)C(=O)/C=C\c2ccc3c(c2)OCO3)cc1 (stereo not given) | 13% | -1 | 13µM* | 14 | 6%
Fc1ccc(-c2csc(N3CCOCC3)n2)cc1 | 72% | 39* | 68% | 51* | -7%
O=C(Nc1ccccc1-c1nnn(CC(=O)N2CCOCC2)n1)c1ccccc1F | -1% | -2 | 1% | 15 | 5%
COC(=O)C1=C(O)/C(=C\c2cc(C)n(-c3ccc(F)cc3)c2C)N=C1C | 7% | 31 | u | 75* | 1%[11.5 µM]
Cc1cc2c(s1)c1cnn(Cc3cc(C(F)(F)F)cc(Cl)c3F)c(=O)c1n2C | x | 4 | x | 15 | x
SMILES | Pf growth 96h | CHX counter | Pf growth 48h | Shiga inhibitor | LmPK inhibitor
Cc1ccc(S(=O)(=O)N(C)c2ccc(OC(=O)c3cccs3)cc2)cc1C | -6% | x | -6% | x | x
CCC(C)NC(=O)Nc1ccc(Br)cc1 (stereo not given) | u | 32* | 14%[5.75 µM] | 79* | -2%
Cc1ccc(C(=O)c2oc3ccccc3c2NC(=O)c2cc(-c3ccccc3O)n[nH]2)cc1 | 0.59µM* | -3 | 1.5µM* | 5 | 0%
COc1ccc(-n2ncc(C(C)NS(=O)(=O)c3ccc(C)s3)c2C)cc1 (stereo not given) | 8.3µM* | -3 | 7% | 14 | 0%
NS(=O)(=O)c1ccc(CCNCc2ccccc2OCc2ccc(Cl)cc2)cc1 | u | -5 | 10µM* | x | 3%
C#CCN[C@@H]1CCc2ccccc21 | -17% | x | 5% | x | x
CC(C)[C@H](NC(=O)[C@@H]1CSC2c3ccccc3C(=O)N21)C(=O)NCc1ccncc1 (stereo not given in full) | 31% | -2 | 14% | -2 | 2%
Cc1cc(C)cc(NC(=O)C2CCCN(c3ncccn3)C2)c1 (stereo not given) | u | 11* | 0% | 2 | 0%
CCNC(=O)COC(=O)c1sccc1C | 31% | 5 | 60% | -3 | -1%
O=C(Nc1cc2nn(-c3ccccc3)nc2cc1Cl)c1ccco1 | -19% | 21* | 64% | 47* | -1%
